Results with a measured potency or affinity are listed apart. The source made the active and inactive calls.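 The calls were made as follows: active = absorbance falls by 30% or more versus neutral controls, with a potency fitted within twice the top valid dose; inconclusive = no clear call, values can overlap the other calls; inactive = change opposite to expected direction, plus the rest.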

Six molecules from PubChem BioAssay AID602350 (Broad Institute, 2012) can be followed below.

Sequence of Protein disulfide-isomerase (Homo sapiens) (P07237 whole entry, looked up): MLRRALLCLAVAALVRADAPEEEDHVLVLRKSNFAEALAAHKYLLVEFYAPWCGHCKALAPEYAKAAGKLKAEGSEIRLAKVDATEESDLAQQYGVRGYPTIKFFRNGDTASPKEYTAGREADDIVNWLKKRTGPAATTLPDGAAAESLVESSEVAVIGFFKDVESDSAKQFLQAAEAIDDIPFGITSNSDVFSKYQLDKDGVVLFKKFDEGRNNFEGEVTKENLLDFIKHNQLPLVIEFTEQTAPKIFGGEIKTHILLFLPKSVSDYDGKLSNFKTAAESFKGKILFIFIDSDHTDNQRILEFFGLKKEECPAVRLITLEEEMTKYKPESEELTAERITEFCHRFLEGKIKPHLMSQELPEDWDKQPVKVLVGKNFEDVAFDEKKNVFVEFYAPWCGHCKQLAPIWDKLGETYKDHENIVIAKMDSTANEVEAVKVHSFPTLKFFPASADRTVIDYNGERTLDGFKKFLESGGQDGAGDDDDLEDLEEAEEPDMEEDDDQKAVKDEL

This assay has as its target Protein disulfide-isomerase (Homo sapiens) (UniProt P07237). Briefly: PDI inhibitors, insulin aggregation turbidity, dose response, biochemical, absorbance, cherry-picked samples (AID 602350). Particulars: recombinant PDI insulin aggregation, absorbance 650 nm, 90 min; series mostly up to 19.5 µM.
Turning to `NC(=O)CSc1nnc([C@@H](N)Cc2c[nH]c3ccccc23)o1`, the result was inactive. The value for `CC(Cc1ccc(O)cc1)NCC(O)c1ccc(O)c(O)c1` (stereo unspecified) was “inactive”; that for `C[C@H]1CCCC(=O)CCCCCc2cc(O)cc(O)c2C(=O)O1` was “inactive”; that for `CN1CCN(CCOC2c3ccccc3CSc3ccc(Cl)cc32)CC1` (stereo unspecified) was “inactive”. Under `CCOC(=O)C1(CCOc2ccccc2)CCN(Cc2cccc(O)c2)CC1` stands “inactive”; under `CCOC(C(=O)OCCCN(CC)CC)(c1ccccc1)c1ccccc1`, “inactive”.
